G9a inh: qHTS Assay for Inhibitors of Histone Lysine Methyltransferase G9a; 350,000 tested, 8.8% active; G9a H3K9 monomethylation, AlphaScreen, 2 h; Potency, µM (highest dose often 102 µM), hits mostly inhibitors; also: nearly all actives have a fitted effect of over 75% in size
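Step 1: enzyme (final 20 nM) with compound, 15 min RT. Step 2: substrate peptide 500 nM and SAM 20 uM, 2 h RT. Step 3: anti-H3K9me1 antibody and AlphaScreen beads, 10 min, then plate read.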
JMJD2A Tudor inh: qHTS Assay for Inhibitors of JMJD2A-Tudor Domain; AlphaScreen JMJD2A-Tudor / H3K4me3 peptide binding; Potency, µM (doses to about 114 µM), usual class: inhibitors; 390,000 tested, 4.4% active; AID 504339, 2011; also: nearly all actives have a fitted effect of over 50% in size
Target sequence (O75164 whole entry, looked up, the tested form may be a part): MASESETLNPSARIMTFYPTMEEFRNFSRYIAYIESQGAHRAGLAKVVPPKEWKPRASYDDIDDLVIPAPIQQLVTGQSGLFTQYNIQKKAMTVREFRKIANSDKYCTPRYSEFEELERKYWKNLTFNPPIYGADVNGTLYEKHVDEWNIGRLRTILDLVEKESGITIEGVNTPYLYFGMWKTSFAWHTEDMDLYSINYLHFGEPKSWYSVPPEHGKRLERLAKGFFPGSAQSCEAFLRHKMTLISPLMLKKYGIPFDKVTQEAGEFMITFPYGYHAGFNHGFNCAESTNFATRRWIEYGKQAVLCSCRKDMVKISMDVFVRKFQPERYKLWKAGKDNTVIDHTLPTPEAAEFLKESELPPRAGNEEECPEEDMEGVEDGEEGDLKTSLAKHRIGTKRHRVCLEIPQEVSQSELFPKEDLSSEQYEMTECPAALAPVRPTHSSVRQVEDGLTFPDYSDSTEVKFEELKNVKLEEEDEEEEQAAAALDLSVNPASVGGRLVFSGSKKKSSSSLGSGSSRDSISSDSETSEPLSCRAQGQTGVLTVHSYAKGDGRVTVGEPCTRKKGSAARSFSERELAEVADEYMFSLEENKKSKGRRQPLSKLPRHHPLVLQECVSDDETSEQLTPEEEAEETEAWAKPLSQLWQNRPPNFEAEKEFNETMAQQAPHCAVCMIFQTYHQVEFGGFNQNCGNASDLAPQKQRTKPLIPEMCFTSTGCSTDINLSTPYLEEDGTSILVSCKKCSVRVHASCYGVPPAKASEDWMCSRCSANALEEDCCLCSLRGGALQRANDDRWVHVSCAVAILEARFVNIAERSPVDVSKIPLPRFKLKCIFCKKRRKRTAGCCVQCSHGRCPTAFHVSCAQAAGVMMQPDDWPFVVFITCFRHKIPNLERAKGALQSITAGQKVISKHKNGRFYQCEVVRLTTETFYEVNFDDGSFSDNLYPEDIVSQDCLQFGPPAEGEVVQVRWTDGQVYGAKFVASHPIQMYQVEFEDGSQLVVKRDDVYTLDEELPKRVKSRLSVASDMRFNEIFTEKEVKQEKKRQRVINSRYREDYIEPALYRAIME
HP1b binding inh: HTS for Inhibitors of HP1-beta Chromodomain Interactions with Methylated Histone Tails; Chromobox protein homolog 1 (Homo sapiens), P83916; AlphaScreen HP1-beta / biotin-H3K9me3 peptide binding; Potency, µM (doses to about 114 µM), usual class: inhibitors; 390,000 tested, 0.56% active; AID 540317, 2011; also: nearly all actives have a fitted effect of over 70% in size
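HP1-beta protein (50 nM final) preincubated 30 min at room temperature with biotinylated H3(1-18)K9me3 peptide (50 nM) in PBS pH 7.4, 0.01% Tween-20, then compound added for 30 min. AlphaScreen streptavidin donor/nickel chelate acceptor beads (10 ug/mL final), 30 min dark, luminescence read.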
BAZ2B block: qHTS Assay for Inhibitors of BAZ2B; Bromodomain adjacent to zinc finger domain protein 2B (Homo sapiens), Q9UIF8; AlphaScreen BAZ2B-H3K14Ac peptide displacement; Potency, µM (doses to about 114 µM), usual class: inhibitors; 360,000 tested, 4.4% active; also: nearly all actives have a fitted effect of over 60% in size
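Compounds, titrated to a top concentration of 110 uM, were incubated 30 min at room temperature with preformed BAZ2B/acetyl-K14 H3 peptide complex (50 nM each). Proximity signal was measured by AlphaScreen after 20 min with beads.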
L3MBTL1 inh: qHTS Assay for the Inhibitors of L3MBTL1. Lethal(3)malignant brain tumor-like protein 1 (Homo sapiens), Q9Y468. AlphaScreen L3MBTL1–H3K9me1 peptide binding. Potency, µM (highest dose often 57.1 µM), most hits filed as inhibitors. 230,000 tested, 0.66% active; also: nearly all actives have a fitted effect of over 60% in size
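Read-out is AlphaScreen signal from streptavidin donor and nickel chelate acceptor beads (10 ug/mL final each) bridging L3MBTL1 (50 nM) and biotinylated K9-monomethylated H3(1-15) peptide (75 nM), after 30 min compound exposure at room temperature.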
Hits are given with their value; – = inactive; ? = inconclusive; · = no result given; ! = not active in a repeat; [ ] = dose if it differs, or a comment. The list is not random: actives were taken first. Their share in the collection is about 11%. Calls follow the shape of the dose curve; as a rule, active = well fitted inhibition curve with a large enough effect; inconclusive = small, poorly fitted or top-dose-only effect; inactive = no such curve, though single readings can be large or run the other way.

SMILES	G9a inh	JMJD2A Tudor inh	HP1b binding inh	BAZ2B block	L3MBTL1 inh
CC(C)(C)NC(=O)N1c2ccccc2Sc2ccccc21	–	–	–	–	·
CCCN1CCO[C@@H]2c3cc(O)ccc3OC[C@H]21	17.8µM!	–	–	–	–
COc1cc2c(cc1OC)[C@@]13CCN4CC5=CCOC6CC(=O)N2C1[C@H]6[C@@H]5C[C@@H]43 (stereo partly specified)	–[2.33 µM]	·	·	·	·
CCOP(=O)(OCC)c1nc(-c2ccc(F)cc2)oc1NCc1ccccc1	–[12.7 µM]	–	–	?	–
COc1ccc(CCNC(=O)c2ccc3c(c2)CCN3S(=O)(=O)c2ccc(C)cc2)cc1OC	5.01µM	–	–	–	·
CCCNC(=O)c1cnn2c(C)c(Cc3c(C)cc(C)cc3C)c(C)nc12	–	?	–	–	·
CCCCC/C=C\C/C=C\C/C=C\C/C=C\CCCC(=O)NCCCC(=O)O	–	·	·	·	·
COc1cc(CN2CCNCC2)cc(OC)c1OC	·	–	–	–	–
CCN(CC)c1ccc(CN2CC=C(c3ccc(F)cc3)CC2)cc1	44.7µM	50.1µM	44.7µM	79.4µM	·
C=CCn1c(O)c(C(CC)=Nc2ccccc2NC(C)=O)c(=O)[nH]c1=O	1.41µM	–	–	–	–[11.4 µM]
CCCOc1ccccc1NP(=O)(Oc1ccccc1)Oc1ccccc1	–	–	–	–	·
CN(C)c1ccc(P(=O)(Nc2ccc([N+](=O)[O-])cc2)N2CCOCC2)c(NC(=O)c2cccs2)c1 (stereo unspecified)	44.7µM	–	–	?	–
O=C1C(Cc2cnc[nH]2)NC(=S)N1c1ccccc1 (stereo unspecified)	50.1µM	?	–	–	·
Brc1cccc(CNCCc2ccc3c(c2)OCO3)c1	·	22µM	–	56µM	–
C=CCn1c(O)c(C(CC)=NCCN2CCOCC2)c(=O)[nH]c1=O	39.8µM	–	–	?	–
CCOc1ccc(NC(=O)c2c(O)[nH]c(=O)[nH]c2=O)cc1	·	?	–	·	·
CCOC(=O)c1c(C)n(Cc2ccco2)c2c1cc(O)c1ccccc12	15.8µM	–	–	–	·
CCCC/C(C)=C/[C@@H](NP(=O)(c1ccccc1)c1ccccc1)c1ccccc1	31.6µM	–	–	–	–
Nc1ccc(C2(c3ccc(N)cc3)CN3CCC2CC3)cc1	5.62µM	–	–	–	·
COc1cc([C@@H]2c3cc4c(c(O)c3C[C@H]3COC(=O)[C@@H]32)OCO4)cc(OC)c1OC	·	–	–	·	·
CCOP(=O)(OCC)C1(O)C(=O)Nc2ccc(Br)cc21 (stereo unspecified)	17.8µM	–	–	–	–
O=C(N/N=C/c1c(O)n(Cc2ccc(F)cc2)c(=O)[nH]c1=O)c1ccccc1	–	?	–	79µM	–
Cc1ccc(CNC(=O)CCCn2c(=O)c3sccc3n(CC(=O)Nc3c(C)cccc3C)c2=O)cc1	–	–	–	–	·
Cc1[nH]c2ccccc2c1C(=O)CN1CC=C(c2ccccc2)CC1	?	–	–	–	–
CCOC(=O)c1cnc2c(ccc3ccccc32)c1Nc1ccc(C(C)=O)cc1	–	–	–	–	·
SMILES	G9a inh	JMJD2A Tudor inh	HP1b binding inh	BAZ2B block	L3MBTL1 inh
Cc1ccccc1-n1c(/C=C/c2ccc(N(C)C)cc2)nc2ccccc2c1=O	–	22µM	–	22µM	·
CN1[C@H]2CC(=O)C[C@@H]1[C@@H](O)C2	–[21.5 µM]	·	·	·	·
Cc1ccc(N2C(=O)NC(=O)/C(=C/c3ccc(OC(=O)c4cccs4)cc3)C2=O)cc1	13µM	89µM	–	–	–
CC(NS(=O)(=O)c1ccc(CCC(=O)N2CCN(C)CC2)cc1)c1ccccc1 (stereo unspecified)	–[12.7 µM]	–	–	–	·
NCc1cccnc1	–[12.7 µM]	·	·	·	·
CN1C(=O)/C(=C/c2ccc(Cl)s2)C(=O)NC1=S	·	25.1µM	–	–	–
COc1ccc(CC(=O)Nc2ccc(C#N)c(Cl)c2)cc1S(=O)(=O)N1CCOCC1	39.8µM	–	–	?	·
Cn1c(O)c(/C=N/Nc2ccccc2)c(=O)n(C)c1=O	3.98µM	?	–	–	–
S=P(c1ccccc1)(c1ccccc1)c1c[nH]c2ccccc12	·	–	·	·	·
C=Cc1ccc(Cn2c(C)c(CNCCc3cc(OC)ccc3OC)c(C(=O)O)c2C)cc1	–	?	–	–	·
O=C(CNC(=O)c1ccc(Cl)cc1)Nc1ccc(Br)cc1C(=O)c1ccccc1	–	?	–	–	–
C[C@]12CC[C@H](OS(=O)(=O)O)CC1=CCC1C2CC[C@]2(C)C(=O)CC[C@@H]12 (stereo partly specified)	–[12.7 µM]	·	·	·	·
CCOCCCNC(=O)c1c[nH]c2ccc(S(=O)(=O)N(C)c3ccc(Cl)cc3F)cc2c1=O	–	–	–	–	·
CC1CC[C@]2(NC1)OC1CC3C4CC=C5CC(O)CC[C@@]5(C)C4CC[C@]3(C)C1C2C (stereo partly specified)	–[2.33 µM]	·	·	·	·
CCN(CC)c1ccc(CN(C)CCc2ccc(OC)c(OC)c2)cc1	?	10µM	?	45µM	–
O=C(c1ccncc1)N1CCC2(CC1)CN(Cc1ccccc1)C2	–[12.7 µM]	·	·	·	·
COc1ccc(/C=C2\C(=O)NC(=S)N(C)C2=O)cc1C	·	3.98µM	8.91µM	?	–
c1ccc(CN2CCC3(CCNCC3)CC2)cc1	–[12.7 µM]	·	·	·	·
CCC(=NCCCN(CC)CC)c1c(O)n(C2CCCCC2)c(=O)[nH]c1=O	56.2µM	–	–	–	–
O=C(N/N=C/c1c(O)n(Cc2ccccc2)c(=O)[nH]c1=O)c1ccncc1	–	?	–	50µM	·
CCOC(=O)C(=O)NC1CCSC1=O (stereo unspecified)	50.1µM	–	–	–	·
COc1ccccc1N1C(=O)NC(=O)/C(=C/c2ccc3c(c2)Cc2ccccc2-3)C1=O	?	79.4µM	–	50.1µM	–
COc1ccc(CCN(C)Cc2ccc(F)cc2F)cc1OC	10µM	4µM	?	?	·
O=C1NC(=O)N(CCc2ccc(F)cc2)C(=O)/C1=C\C=C\c1ccccc1	?	–	–	–	·
